Data as given in PubChem BioAssay (EPA / NIEHS).
Several values for one entry are separate records, joined by “and”; a condition that tells them apart may be missing. Equal entries are not always repeated. Activity calls are given as the source filed them. How the source made its calls: active means hit-call score of the fitted dose curve at least 0.9, where 1 is the maximum; inactive means score below 0.9.

Tested on: not listed separately
Test: ATG_DR4_LXR_CIS: Attagene CIS-FACTORIAL HepG2 Assay for human Liver X Receptor (LXR), DR4 submotif (AID 2282929)
Conditions: HepG2 Attagene DR4 cis-reporter, mRNA transcription; actives raise or lower the signal
In short: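 Measures endogenous transcription factor activity via a DR4-driven reporter transcript in human HepG2 cells. Compounds incubated 24 h; mRNA quantified by RT-PCR and capillary electrophoresis, analysed as gain or loss of signal versus DMSO.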
In the case of C[C@]12CC[C@@H](O)C[C@@H]1CC[C@@H]1[C@@H]2CC[C@]2(C)C(=O)CC[C@@H]12, the outcome is reported as “inactive”. For CNC(=O)CSP(=O)(OC)OC, the outcome was “inactive”. For O=c1nc(O)n(Cl)c(=O)n1Cl, the outcome was “inactive”. In the case of CC(C)CC(C)(c1ccc(O)cc1)c1ccc(O)cc1, the AC50 is reported as 11.1 µM (active). In the case of CN(C)[C@@H]1C(=O)C(C(N)=O)=C(O)[C@@]2(O)C(=O)C3=C(O)c4c(O)ccc(Cl)c4[C@@](C)(O)[C@H]3C[C@@H]12, the outcome is reported as “inactive”. With N#Cc1ccc(Cl)cc1 the outcome was “inactive”. With N#CCC#N the outcome was “inactive”. For CC(C)[C@H](C(=O)OC(C#N)c1cccc(Oc2ccccc2)c1)c1ccc(OC(F)F)cc1 (stereo partly drawn), the outcome was “inactive”. In the case of c1ccc2c(c1)Oc1ccccc1O2, the outcome is reported as “inactive”. For BrCCCCBr, the outcome was “inactive”. With CCOP(=S)(OCC)SCSc1cc(Cl)ccc1Cl the outcome was “inactive”. With COC(F)(C(F)(F)C(F)(F)F)C(F)(C(F)(F)F)C(F)(F)F (stereo not drawn) the outcome was “inactive”. With BrCc1ccc(Br)cc1 the outcome was “inactive”. With CN(N=O)c1ccc([N+](=O)[O-])cc1 the outcome was “inactive”. For Fc1cccc(Cl)c1CCl, the outcome was “inactive”. For O=S1(=O)OC(c2cc(Br)c(O)c(Br)c2)(c2cc(Br)c(O)c(Br)c2)c2ccccc21, the outcome was “inactive”. For Brc1ccc(Br)cc1, the outcome was “inactive”. For C[N+](C)(C)Cc1ccccc1, the outcome was “inactive”. With CCOP(=S)(OCC)OP(=S)(OCC)OCC the AC50 was 29.5 µM (active). With O=C(N[C@H]1CN2CCC1CC2)c1ccc2c(c1)OCCO2 the outcome was “inactive”. In the case of CC1(C)COP(Oc2ccccc2)OC1, the outcome is reported as “inactive”. In the case of O=[N+]([O-])c1ccc(Nc2ccccc2)cc1, the outcome is reported as “inactive”. With O=S(=O)(F)C(F)(F)C(F)(F)C(F)(F)C(F)(F)F the outcome was “inactive”. For Nc1ncn[nH]1, the outcome was “inactive”. In the case of CCC[CH2][Sn]([CH2]CCC)([CH2]CCC)[CH2]CCC, the AC50 is reported as 3.31 µM (active). For CCOP(=S)(OCC)O/N=C(\C#N)c1ccccc1, the AC50 was 27.7 µM (active). With Clc1cc(C(Cl)(Cl)Cl)cnc1Cl the AC50 was 8.81 µM (active). In the case of COC(=O)Nc1cccc(OC(=O)Nc2cccc(C)c2)c1, the outcome is reported as “inactive”. With Brc1ccc(Oc2c(Br)cc(Br)cc2Br)c(Br)c1 the outcome was “inactive”. With CCOP(=O)(OCC)SCCSCC the outcome was “inactive”. For N#CS, the outcome was “inactive”. For Cc1cc(-c2cc(C)c(N)c(C)c2)cc(C)c1N, the outcome was “inactive”. With O=c1oc2ccccc2c(O)c1C(CC(O)c1ccc(-c2ccc(Br)cc2)cc1)c1ccccc1 (stereo not drawn) the AC50 was 37.6 µM (active) and 30.8 µM (active). With Cc1ccc2nc3sc(=O)sc3nc2c1 the AC50 was 22.4 µM (active). For CC[N+](CC)(CC)CC, the outcome was “inactive”. With CC(C)(c1ccccc1)c1cc(-n2nc3ccccc3n2)c(O)c(C(C)(C)c2ccccc2)c1 the outcome was “inactive”. In the case of Cc1cc(C(F)(C(F)(F)F)C(F)(F)F)ccc1NC(=O)c1cccc(I)c1C(=O)NC(C)(C)CS(C)(=O)=O, the outcome is reported as “inactive”. In the case of N#CCCC(Br)(C#N)CBr (stereo not drawn), the outcome is reported as “inactive”. For COc1ccc(N)cc1, the outcome was “inactive”.

Target: Aryl hydrocarbon receptor (Homo sapiens) (UniProt P35869)
Sequence (P35869 whole entry, looked up): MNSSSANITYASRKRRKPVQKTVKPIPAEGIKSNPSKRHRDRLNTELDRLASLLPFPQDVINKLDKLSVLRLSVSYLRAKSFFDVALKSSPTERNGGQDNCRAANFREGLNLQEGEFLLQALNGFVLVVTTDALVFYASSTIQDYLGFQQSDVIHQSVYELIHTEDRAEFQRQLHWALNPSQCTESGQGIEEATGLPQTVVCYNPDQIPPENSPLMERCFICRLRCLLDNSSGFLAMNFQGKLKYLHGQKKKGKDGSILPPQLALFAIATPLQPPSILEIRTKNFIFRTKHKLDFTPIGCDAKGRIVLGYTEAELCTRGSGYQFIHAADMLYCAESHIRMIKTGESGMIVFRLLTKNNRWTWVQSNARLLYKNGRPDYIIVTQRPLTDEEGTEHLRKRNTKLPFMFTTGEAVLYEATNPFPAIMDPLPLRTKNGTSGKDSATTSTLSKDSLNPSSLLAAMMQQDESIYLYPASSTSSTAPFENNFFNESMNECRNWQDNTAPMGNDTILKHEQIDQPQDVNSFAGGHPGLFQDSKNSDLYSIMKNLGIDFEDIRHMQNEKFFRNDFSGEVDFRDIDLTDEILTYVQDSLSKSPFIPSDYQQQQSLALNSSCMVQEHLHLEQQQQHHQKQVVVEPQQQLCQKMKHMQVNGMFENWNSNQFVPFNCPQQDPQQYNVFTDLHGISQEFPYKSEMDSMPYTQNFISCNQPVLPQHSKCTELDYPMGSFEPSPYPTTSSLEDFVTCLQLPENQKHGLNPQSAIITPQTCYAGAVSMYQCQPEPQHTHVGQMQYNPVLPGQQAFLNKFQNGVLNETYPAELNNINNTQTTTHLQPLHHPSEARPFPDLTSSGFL
Test: ATG_Ahr_CIS: Attagene CIS-FACTORIAL HepG2 Assay for human Aryl Hydrocarbon Receptor (Ahr) (AID 2282930)
Conditions: HepG2 AhR cis-factorial reporter transcription; actives raise or lower the signal
In short: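 HepG2 cells transiently transfected with cis-element-driven multiplexed reporter transcription units; endogenous transcription factor activity measured as reporter mRNA 24 h after dosing. RT-PCR, 6-FAM labelling, HpaI digestion, capillary electrophoresis; bidirectional fitting versus DMSO baseline.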
For C[C@]12CC[C@@H](O)C[C@@H]1CC[C@@H]1[C@@H]2CC[C@]2(C)C(=O)CC[C@@H]12, the outcome was “inactive”. For CNC(=O)CSP(=O)(OC)OC, the outcome was “inactive”. With O=c1nc(O)n(Cl)c(=O)n1Cl the outcome was “inactive”. For CC(C)CC(C)(c1ccc(O)cc1)c1ccc(O)cc1, the outcome was “inactive”. With CN(C)[C@@H]1C(=O)C(C(N)=O)=C(O)[C@@]2(O)C(=O)C3=C(O)c4c(O)ccc(Cl)c4[C@@](C)(O)[C@H]3C[C@@H]12 the outcome was “inactive”. In the case of N#Cc1ccc(Cl)cc1, the outcome is reported as “inactive”. In the case of N#CCC#N, the outcome is reported as “inactive”. For CC(C)[C@H](C(=O)OC(C#N)c1cccc(Oc2ccccc2)c1)c1ccc(OC(F)F)cc1 (stereo partly drawn), the outcome was “inactive”. With c1ccc2c(c1)Oc1ccccc1O2 the AC50 was 0.667 µM (active). In the case of BrCCCCBr, the outcome is reported as “inactive”. In the case of CCOP(=S)(OCC)SCSc1cc(Cl)ccc1Cl, the outcome is reported as “inactive”. With COC(F)(C(F)(F)C(F)(F)F)C(F)(C(F)(F)F)C(F)(F)F (stereo not drawn) the outcome was “inactive”. In the case of BrCc1ccc(Br)cc1, the AC50 is reported as 60.9 µM (active). With CN(N=O)c1ccc([N+](=O)[O-])cc1 the AC50 was 26.8 µM (active). With Fc1cccc(Cl)c1CCl the outcome was “inactive”. In the case of O=S1(=O)OC(c2cc(Br)c(O)c(Br)c2)(c2cc(Br)c(O)c(Br)c2)c2ccccc21, the AC50 is reported as 26 µM (active). With Brc1ccc(Br)cc1 the outcome was “inactive”. In the case of C[N+](C)(C)Cc1ccccc1, the outcome is reported as “inactive”. For CCOP(=S)(OCC)OP(=S)(OCC)OCC, the outcome was “inactive”. For O=C(N[C@H]1CN2CCC1CC2)c1ccc2c(c1)OCCO2, the outcome was “inactive”. With CC1(C)COP(Oc2ccccc2)OC1 the outcome was “inactive”. For O=[N+]([O-])c1ccc(Nc2ccccc2)cc1, the outcome was “inactive”. In the case of O=S(=O)(F)C(F)(F)C(F)(F)C(F)(F)C(F)(F)F, the outcome is reported as “inactive”. With Nc1ncn[nH]1 the outcome was “inactive”. In the case of CCC[CH2][Sn]([CH2]CCC)([CH2]CCC)[CH2]CCC, the outcome is reported as “inactive”. In the case of CCOP(=S)(OCC)O/N=C(\C#N)c1ccccc1, the AC50 is reported as 0.657 µM (active). With Clc1cc(C(Cl)(Cl)Cl)cnc1Cl the outcome was “inactive”. In the case of COC(=O)Nc1cccc(OC(=O)Nc2cccc(C)c2)c1, the outcome is reported as “inactive”. For Brc1ccc(Oc2c(Br)cc(Br)cc2Br)c(Br)c1, the outcome was “inactive”. With CCOP(=O)(OCC)SCCSCC the outcome was “inactive”. For N#CS, the outcome was “inactive”. In the case of Cc1cc(-c2cc(C)c(N)c(C)c2)cc(C)c1N, the AC50 is reported as 0.776 µM (active). For O=c1oc2ccccc2c(O)c1C(CC(O)c1ccc(-c2ccc(Br)cc2)cc1)c1ccccc1 (stereo not drawn), the outcome was “inactive”. With Cc1ccc2nc3sc(=O)sc3nc2c1 the outcome was “inactive”. For CC[N+](CC)(CC)CC, the outcome was “inactive”. With CC(C)(c1ccccc1)c1cc(-n2nc3ccccc3n2)c(O)c(C(C)(C)c2ccccc2)c1 the outcome was “inactive”. For Cc1cc(C(F)(C(F)(F)F)C(F)(F)F)ccc1NC(=O)c1cccc(I)c1C(=O)NC(C)(C)CS(C)(=O)=O, the outcome was “inactive”. For N#CCCC(Br)(C#N)CBr (stereo not drawn), the AC50 was 33.4 µM (active). In the case of COc1ccc(N)cc1, the outcome is reported as “inactive”.
